This is an account of results in PubChem BioAssay (NCI).

This is part of a sample that, as a whole, favours compounds with a hit. Of some 83,000 tested, about 20% had one in any assay.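 Step 1: grow cells in 96-well plates. Step 2: add test compound at a single concentration. Step 3: incubate 48 h. Step 4: record percent growth.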 Values without a mark were called inactive. The source made the active and inactive calls. The calls were made as follows: active = growth percent below 10; inactive = the rest.

The test system of the test is SF-295 CNS. Put plainly: NCI-60 one-dose screen, 48 h (100 = growth as untreated, 0 = no growth, -100 = all killed). Particulars: 10 µM unless noted.
With `O=C(Nc1ccc(Oc2ccc(Nc3nc4ccccc4s3)cc2)cc1)Nc1ccc(Cl)c(C(F)(F)F)c1`, the growth is 5.6% (active).

For the compound `C[C@]12CCc3nc(Nc4ccc(O)cc4)sc3C1=CC[C@@H]1[C@@H]2CC[C@]2(C)/C(=N/NC(N)=S)CC[C@@H]12`, the growth is -8.62% (active).

`c1ccc2c(c1)cnc1ccccc12`: the growth is 113%.

Take `Cc1cc(C)c2c(n1)sc1c(Nc3ccc(OCc4ccccc4)cc3)ncnc12`: the growth is 101%.

On to `COc1ccc2[nH]c(C(=O)OCc3ccc4cccc(O)c4n3)cc2c1`, for which the growth is 73.7%.

On to `Cc1ccc2oc(=O)cc(-c3nc4ccc([N+](=O)[O-])cc4[nH]3)c2c1`, for which the growth was 49.3%.

For `Cc1nc2ccc(Nc3nc(Cl)nc(N4CCOCC4)n3)cc2n1Cc1ccccc1`, the growth is 87.3%.

As for `O=C(CI)NCCNc1cccc2c(S(=O)(=O)O)cccc12`, the growth was 98.5%.

Turning to `O=c1[nH]cnc2nc[nH]c12`, the growth was 93.8%.

For the compound `CCN(CC)C(Cl)=Nc1ccc(Cl)cc1`, the growth is 97.1%.

As to `c1ccc2c(Cc3csc4ccccc34)csc2c1`, the growth is 69.2%.

As for `COc1cc(C2CC(c3cccc(Nc4ccnc5cc(Cl)ccc45)c3)=NN2c2ccccc2)cc(OC)c1OC` (stereo unspecified), the growth is 31.5%.

For the compound `O=C1/C(=C\c2cccn2Cc2ccc(F)cc2)c2ccccc2N1c1c(Cl)cccc1Cl`, the growth was 81.9%.

For the compound `CC(C)(C)c1ccc(Cn2c(-c3nonc3N)nc3ccccc32)cc1`, the growth is 71.5%.

In the case of `CCC(C)C1NC(=O)c2nc(oc2-c2ccccc2)-c2csc(n2)-c2csc(n2)-c2nc(oc2C)-c2coc(n2)CNC(=O)C(C(C)CC)NC1=O` (stereo unspecified), the growth is -78.9% (active).

Turning to `CCOC(=O)C1=C(C)NC(SCc2nnc(-c3ccc(Cl)cc3)o2)=NC1c1ccc(Br)cc1` (stereo unspecified), the growth is 73.6%.

For the compound `Cc1[nH]nc2ccc3nc(-c4ccc5[nH]ncc5c4)c4c(c3c12)CCCC4`, the growth was 31.1%.

As to `CCCOC(=O)C1c2cc3c(cc2CC(C)C1C(=O)OCCC)OCO3` (stereo unspecified), the growth was 83%.

On to `COc1cc(C2CC(c3ccc(Nc4ccnc5cc(Cl)ccc45)cc3)=NN2c2ccccc2)cc(OC)c1OC` (stereo unspecified), for which the growth is 57.7%.

In the case of `CC(=O)c1c(C)nc(-c2cc(C)cc(Cl)c2)nc1-c1cccc(Oc2ccccc2)c1`, the growth is 77.3%.

In the case of `CC(C)NC(=O)OCC#CCOC(=O)NC(C)C`, the growth was 82.8%.

Take `Cc1nc2c(-c3cnc(N)nc3)nc(N3CCOCC3)nc2n1C(C)C`: the growth was -36.1% (active).

As for `[Ag].[Ag].[NH-]S(=O)(=O)c1ccc(N=Nc2cc(N=Nc3ccc(S([NH-])(=O)=O)cc3)c3c(NC(=O)C(Cl)Cl)cccc3c2OC(=O)C(Cl)Cl)cc1.[c-]1nccs1.[c-]1nccs1`, the growth is 81.6%.

For the compound `Nc1ccc(N(O)/C=C2\C=CC=CC2=O)cc1N`, the growth is 112%.

Turning to `Cc1nc2ccc(Nc3nc(N4CCOCC4)nc(N4CCN(C)CC4)n3)cc2n1Cc1ccccc1`, the growth is 90.1%.

As for `COc1cc(C)c2c(=O)c3c(oc2c1)C(=O)c1c(O)c(OC)cc(O)c1C3=O`, the growth was 25.7%.

With `O=C(OCc1ccc2c(Br)cc(Br)c(O)c2n1)c1cc2ccccc2[nH]1`, the growth is 68.5%.

As for `CN1CCN(Cc2ccc(NC(=O)c3cncc(C#Cc4cnc5cccnn45)c3)cc2C(F)(F)F)CC1`, the growth is 28.6%.

With `CCOC(=O)c1ccccc1SC(C[N+](=O)[O-])c1ccccc1` (stereo unspecified), the growth was 99.7%.

In the case of `CC(C)CC(NC(=O)OCC1c2ccccc2-c2ccccc21)C(=O)O` (stereo unspecified), the growth was 77.2%.

For the compound `CN1CCN(Cc2ccc(NC(=O)c3cncc(C#Cc4ccc(N)nc4)c3)cc2C(F)(F)F)CC1`, the growth was 11.5%.
